# Records with an inconclusive call do not appear. Values without a mark were called inactive. Calls of active or inactive are those of the source. The call rests on the fitted dose curve; in most records, active means well fitted cell-killing curve with a large enough effect; inconclusive means small, poorly fitted or top-dose-only effect, or effect the other way; inactive means no such curve, though single readings can be large or run the other way.
# Test: Quantitative High-Throughput drug screen in 47 multiple myeloma cell lines against the NCATS MIPE library collection: JIM1_ECACC cell viability assay (AID 1918964)
# Conditions: JIM1 myeloma viability, CellTiter-Glo ATP luminescence, 48 h; series mostly up to 45.8 µM; viability (% of DMSO): at the top concentration
# Method in brief: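 Primary qHTS used for cherry-picking: cells at 500/well, library compounds for 48 h (37C, 5% CO2), luminescent ATP assay.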
# Potency means the concentration at half of the fitted maximal effect.
SMILES,Potency,viability (% of DMSO)
O=C(NOCC1CC1)c1ccc(F)c(F)c1Nc1ccc(I)cc1Cl,9.35 µM (active),
O=C(O)c1cccc(-c2noc(-c3ccccc3F)n2)c1,,114%
CN(C)c1ccc(O)c2c1C[C@H]1C[C@H]3[C@H](N(C)C)C(=O)C(C(N)=O)=C(O)[C@@]3(O)C(=O)C1=C2O,,108%
O=C(NCCO[N+](=O)[O-])c1cccnc1,,104%
Cc1c(C(=O)NN2CCCCC2)nn(-c2ccc(Cl)cc2Cl)c1-c1ccc(Cl)cc1,11.8 µM (active),

# Test: Quantitative High-Throughput drug screen in 47 multiple myeloma cell lines against the NCATS MIPE library collection: INA6_PLB cell viability assay (AID 1918965; further: nearly all actives have a fitted effect of over 55% in size)
# Conditions: INA6 myeloma viability, CellTiter-Glo ATP luminescence, 48 h; series mostly up to 45.8 µM; viability (% of control): at the top concentration
# Method in brief: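 CellTiter-Glo luminescence (ATP) after 48 h compound exposure, 37C/5% CO2; 500 cells/well; MIPE 4.0 approved/investigational drugs pinned in; DMSO = 100%, media only = 0% viability.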
SMILES,viability (% of control),Potency
O=C(O)CCNC(=O)c1ccc(N=Nc2ccc(O)c(C(=O)O)c2)cc1,167%,
COc1cc2c(N3CCN(C(=O)Nc4ccc(OC(C)C)cc4)CC3)ncnc2cc1OCCCN1CCCCC1,,3.72 µM (active)
Cc1nc2n(c(=O)c1CCN1CCC(c3noc4cc(F)ccc34)CC1)CCCC2,110%,
COC(=O)N[C@H](C(=O)N[C@@H](Cc1ccccc1)[C@@H](O)CN(Cc1ccc(-c2ccccn2)cc1)NC(=O)[C@@H](NC(=O)OC)C(C)(C)C)C(C)(C)C,121%,
Nc1cc(C(Cl)=C(Cl)Cl)c(S(N)(=O)=O)cc1S(N)(=O)=O,168%,
CCC1=C(C)CN(C(=O)NCCc2ccc(S(=O)(=O)NC(=O)NC3CCC(C)CC3)cc2)C1=O (stereo not given),158%,
Oc1ccc2ccccc2c1SSc1c(O)ccc2ccccc12,,5.9 µM (active)
Oc1ccc(-c2nc(-c3ccc(F)cc3)c(-c3ccncc3)[nH]2)cc1,,14.8 µM (active)
CCCCCCCCCCCCCCCCCCCCCCO,144%,
CS(=O)(=O)OCCCCOS(C)(=O)=O,210%,

# Reference: PubChem BioAssay (NCATS)
